# Compound activity as filed in PubChem.
# In the library only some 2.4% were active in any assay of this set; here they are far more common.
# Pol kappa inh-1 – qHTS for Inhibitors of Polymerase Kappa. DNA polymerase kappa (Homo sapiens), Q9UBT6. purified Pol kappa, fluorescent DNA synthesis assay, 10 min. Potency, µM (titrated, usually from 107 µM), for the others: at the highest dose activity, negative = inhibition, most hits filed as inhibitors. 400,000 compounds, 0.53% hits. AID 588579, 2011; note: % is set by controls: 0 for no effect and ±100 for the full control effect
#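 First, compounds were pin-transferred onto 10 nM Pol kappa. After 15 min at room temperature, substrate was added to 50 nM final. Fluorescence was then measured kinetically at 0 and 10 min.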
# Pol eta inh-1 – qHTS for Inhibitors of Polymerase Eta. DNA polymerase eta (Homo sapiens), Q9Y253. recombinant Pol eta, fluorescent DNA replication assay. Potency, µM (top dose mostly 114 µM), inactives show at the highest dose activity change, negative = inhibition, usual class: inhibitors. 390,000 compounds, 1.2% hits. AID 588591, 2011; note: % is set by controls: 0 for no effect and ±100 for the full control effect
#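 Fluorescent replication assay: 50 nM final substrate added after a 15 min room-temperature compound preincubation with 10 nM enzyme. Signal taken at 0 min and again at 10 min.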
# WRN inhibitor – qHTS for Inhibitors of WRN Helicase. 360,000 compounds, 0.46% hits. Potency, µM (top dose mostly 114 µM), for inactives: at the top dose activity change, negative = inhibition, most hits filed as inhibitors. Bifunctional 3'-5' exonuclease/ATP-dependent helicase WRN (Homo sapiens), Q14191. WRN helicase unwinding, fluorescent forked duplex, kinetic; note: % is set by controls: 0 for no effect and ±100 for the full control effect; nearly all actives have a fitted effect of over 55% in size
# Target sequence (Q14191 whole entry, looked up): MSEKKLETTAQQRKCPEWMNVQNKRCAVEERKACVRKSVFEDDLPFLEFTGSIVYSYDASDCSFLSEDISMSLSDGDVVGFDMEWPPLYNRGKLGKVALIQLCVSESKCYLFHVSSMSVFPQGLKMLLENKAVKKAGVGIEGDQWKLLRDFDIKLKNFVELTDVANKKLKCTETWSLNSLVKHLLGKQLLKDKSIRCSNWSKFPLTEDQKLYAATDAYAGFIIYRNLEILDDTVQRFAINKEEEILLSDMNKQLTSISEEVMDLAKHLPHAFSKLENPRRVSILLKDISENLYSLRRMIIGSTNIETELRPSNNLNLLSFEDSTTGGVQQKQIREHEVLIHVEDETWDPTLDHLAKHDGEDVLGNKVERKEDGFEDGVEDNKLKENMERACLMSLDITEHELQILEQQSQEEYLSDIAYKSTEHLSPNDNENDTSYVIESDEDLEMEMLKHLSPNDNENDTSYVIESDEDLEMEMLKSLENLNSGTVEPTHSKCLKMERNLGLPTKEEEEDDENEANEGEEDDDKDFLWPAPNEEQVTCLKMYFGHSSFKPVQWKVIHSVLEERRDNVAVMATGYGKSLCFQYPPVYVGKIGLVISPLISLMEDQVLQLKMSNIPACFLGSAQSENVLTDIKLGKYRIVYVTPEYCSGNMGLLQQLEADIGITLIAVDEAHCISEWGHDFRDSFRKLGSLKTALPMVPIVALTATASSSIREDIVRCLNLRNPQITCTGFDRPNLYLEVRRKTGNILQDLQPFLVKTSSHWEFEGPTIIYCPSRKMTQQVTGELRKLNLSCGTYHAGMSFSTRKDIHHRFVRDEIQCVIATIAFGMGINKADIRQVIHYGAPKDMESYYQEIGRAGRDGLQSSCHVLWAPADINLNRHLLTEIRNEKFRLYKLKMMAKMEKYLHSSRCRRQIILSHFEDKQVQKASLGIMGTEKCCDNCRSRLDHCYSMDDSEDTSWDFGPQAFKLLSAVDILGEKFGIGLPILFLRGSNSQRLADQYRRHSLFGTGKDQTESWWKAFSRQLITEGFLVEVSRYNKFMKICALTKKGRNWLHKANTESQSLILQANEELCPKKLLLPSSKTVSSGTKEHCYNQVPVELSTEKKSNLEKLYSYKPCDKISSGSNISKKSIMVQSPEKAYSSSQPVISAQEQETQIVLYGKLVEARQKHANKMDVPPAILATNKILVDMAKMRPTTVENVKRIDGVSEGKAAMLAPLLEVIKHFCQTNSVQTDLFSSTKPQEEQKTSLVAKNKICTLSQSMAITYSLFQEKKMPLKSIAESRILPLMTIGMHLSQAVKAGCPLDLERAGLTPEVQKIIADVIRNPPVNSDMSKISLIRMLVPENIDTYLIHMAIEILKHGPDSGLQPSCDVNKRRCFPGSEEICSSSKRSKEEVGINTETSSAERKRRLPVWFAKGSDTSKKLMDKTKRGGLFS
#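 Fluorescence dequenching readout, ex 525 nm/em 598 nm, kinetic mode: forked duplex DNA (100 nM final) with adjacent fluorophore and quencher unwound by WRN (20 nM final) with 2 mM ATP. Compound preincubation 15 min, room temperature.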
# POLB inh – qHTS Assay for Inhibitors of DNA Polymerase Beta. P06746. 340,000 compounds, 1.3% hits. Pol beta primer extension/strand displacement, fluorescence kinetic. Potency, µM (highest dose often 114 µM), for inactives: at the top dose activity change, negative = inhibition, actives largely listed as inhibitors; note: % is set by controls: 0 for no effect and ±100 for the full control effect
#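 Values derive from four-parameter Hill fits of normalized kinetic data: reads at 0 and 10 min following addition of 50 nM substrate to 10 nM Pol beta preincubated 15 min with compound.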
# Pol iota inh – qHTS for Inhibitors of Polymerase Iota; DNA polymerase iota (Homo sapiens), Q9UNA4; Pol iota fluorescent replication assay, 10 min; Potency, µM (highest dose often 115 µM), inactives show at the top dose activity, negative = inhibition, usual class: inhibitors; 390,000 compounds, 1% hits
#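 Pol iota at 10 nM preincubated 15 min with compounds at room temperature; reaction started with fluorescent substrate, 50 nM final. Fluorescence read kinetically at 0 and 10 min; buffer-only wells as negative control.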
# FEN1 inh-1 – qHTS Assay for the Inhibitors of Human Flap endonuclease 1 (FEN1). 390,000 compounds, 0.35% hits. Potency, µM (titrated, usually from 114 µM), without a hit: top-dose activity change, negative = inhibition, usual class: inhibitors. Recombinant FEN1 flap cleavage, fluorescence, 15 min; note: % is set by controls: 0 for no effect and ±100 for the full control effect; nearly all actives have a fitted effect of over 65% in size
#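 Nuclease activity of 10 nM FEN1 was measured after 15 min of room-temperature exposure to titrated compounds, by adding 50 nM flap substrate and reading plates at 0 and 15 min.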
# TbPGK inh – qHTS for inhibitors of Phosphogylcerate Kinase: Hit Validation Screen. Potency, µM (top dose mostly 57.5 µM), for inactives: at the top dose activity change, negative = inhibition, most hits filed as inhibitors. shares compounds with Pol kappa inh-1. AID 686980, 2013. 500 compounds, 79% hits. TbPGK coupled GAPDH assay, Kinase-Glo luminescence; note: % is set by controls: 0 for no effect and ±100 for the full control effect; nearly all actives have a fitted effect of over 65% in size
# POLI cherry-pick – qHTS for Inhibitors of Polymerase Iota: Confirmatory Assay for Cherry-picked Compounds. shares compounds with Pol kappa inh-1. Pol iota primer extension, TAMRA/BHQ fluorescence. Potency, µM, usual class: inhibitors. 1,500 compounds, 77% hits. AID 720496, 2013
# Pol kappa inh-2 – qHTS for Inhibitors of Polymerase Kappa: Confirmatory Assay for Cherry-picked Compounds. 920 compounds, 76% hits. shares compounds with Pol eta inh-1. Potency, µM, hits mostly inhibitors. purified Pol-kappa, fluorescent strand-displacement substrate
# Pol eta inh-2 – qHTS for Inhibitors of Polymerase Eta: Confirmatory Assay for Cherry-picked Compounds | 2,600 compounds, 64% hits | Pol eta primer extension, TAMRA/BHQ fluorescence, 10 min | Potency, µM, hits mostly inhibitors | AID 720502, 2013 | shares compounds with Pol eta inh-1
# FEN1 inh-2 – qHTS Assay for the Inhibitors of FEN1: Confirmatory Assay for Cherry-picked Compounds; 880 compounds, 79% hits; shares compounds with FEN1 inh-1; AID 720498, 2013; FEN1 flap cleavage, TAMRA/BHQ2 fluorogenic DNA substrate; Potency, µM, hits mostly inhibitors; note: nearly all actives have a fitted effect of over 60% in size
# Starred values were filed as active, the others as inactive; ? = inconclusive; nt = no result given; ! = not active in a repeat; [ ] = remark or other dose. Calls come from the whole dose curve; as a rule, active = well fitted curve in the direction sought with a large enough effect; inconclusive = small, poorly fitted or top-dose-only effect, or another doubt; inactive = no such curve, though single readings can be large; an effect the other way counts as inactive or inconclusive. Potency is the fitted concentration of half-maximal effect.
SMILES,Pol kappa inh-1,Pol eta inh-1,WRN inhibitor,POLB inh,Pol iota inh,FEN1 inh-1,POLI cherry-pick,Pol eta inh-2,FEN1 inh-2,others
Cn1cnnc1SCC(=O)Nc1sc2c(c1C(N)=O)CCC2,?,22µM*,13µM*,14µM*,?,32µM*,67*,43*,?,
COc1ccc(CCNC(=O)Cn2nc(C)c3c(C)n(-c4ccc(C)cc4)nc3c2=O)c(OC)c1,-23%,?,nt,35µM*,?,?,67*,85*,48*,Pol kappa inh-2=27*
Cc1ccc(-n2cccc2/C=C2\C(=N)N3N=C(c4ccco4)SC3=NC2=O)cc1,?,14µM*,?,10µM*,20µM*,22µM*,?,76*,43*,
CCOC(=O)c1c(C)[nH]c(CCC(=O)NCc2ccccc2Cl)c1C,-11%[60.1 µM],-19%,nt,-2%,19%,-3%,nt,nt,nt,
Nc1ncnc2oc(-c3ccco3)c(-c3ccco3)c12,25µM*,40µM*,?,6.3µM*,?,35µM*,42*,85*,60*,
COc1ccc2c(=O)n3nc(Nc4cccc(N5CCN(C)CC5)c4)sc3nc2c1,nt,nt,nt,nt,nt,nt,nt,nt,?,
COc1ccc(C(C(=O)NCc2ccccc2)N(C(=O)Cn2nnc3ccccc32)c2ccc(F)cc2)cc1 (centres undefined),0%,-5%,nt,0%,6%,-1%,nt,nt,nt,
COc1ccc(CN(C(=O)/C=C/c2ccco2)C2CCS(=O)(=O)C2)cc1 (centres undefined),?,50µM*,-29%[57.1 µM],20µM*,18µM*,-23%,53*,85*,nt,
COc1cc2nc(N3CCCN(C)CC3)nc(N)c2cc1OC,-30%,nt,nt,nt,-13%,?,nt,nt,nt,
O=C(Nc1cnc(N2CCC(N3CCCCC3)CC2)c(C(=O)O)c1)c1ccc(Br)cc1,-9%[60.1 µM],nt,nt,1%,7%,15%,nt,nt,nt,
COc1cn(CC(=O)Nc2cc(C)ccc2C)c(CN2CCCCC2)cc1=O,-15%[60.1 µM],-6%,nt,1%,7%,21%,nt,nt,nt,
COc1ccc(B(O)O)c(CN2CCN(C(=O)OC(C)(C)C)CC2)c1,-26%,-6%,-9%,nt,?,-10%,nt,nt,nt,TbPGK inh=?
O=c1c(=O)n(O)c2ccccc2n1O,1%,-6%,3%,9%,-26%,0.79µM*,?,nt,1.3*,
NC[C@H](O)c1ccc(O)c(O)c1,0.71µM*!,-4%,-6%[11.6 µM],-3%[57.1 µM],4µM*!,-12%,1.5*,1.9*,34*,
Cn1c(N)c(C(=O)COC(=O)c2cc(-c3ccco3)nc3ccccc23)c(=O)n(C)c1=O,?,7.9µM*,28µM*,16µM*,7.1µM*,40µM*,24*,19*,67*,
Cc1ccc(S(=O)(=O)Oc2ccc(/C=C3\C(=N)N4N=C(S(C)(=O)=O)SC4=NC3=O)cc2)cc1,-26%,20µM*,?,?,16µM*,?,?,76*,nt,
O=c1/c(=C/c2ccco2)sc2n1CN(c1ccccc1)CN=2,-5%,-11%,-9%,2%,?,-5%,nt,nt,nt,
Cc1[nH]c2ccccc2c1/C=N/NC(=O)c1cccc(Br)c1,-8%,?,-14%,?,42%,-9%,nt,nt,nt,
O=C(NCCc1ccccc1)c1ccc2c(c1)nc1n2CCOC1,-11%[60.1 µM],-4%,nt,16%,-8%,15%,nt,nt,nt,
COc1cccc(CNC(=O)CCc2cn(Cc3ccccc3Cl)c3ccccc23)c1,-8%,-14%,nt,-5%,24%,18%,nt,nt,nt,
Cc1ccc(CS(=O)Cc2ccc(C(=O)NCc3ccc4c(c3)OCO4)o2)cc1 (centres undefined),2%,-25%,4%,43%,39%,-15%,nt,nt,nt,
NC(=S)n1[nH]c(-c2ccc([N+](=O)[O-])cc2)c(N=Nc2cccc([N+](=O)[O-])c2)c1=O,?,28µM*,?,0%,?,45µM*,67*,48*,43*,TbPGK inh=13µM*
Cc1ccc(F)cc1NC(=O)N1CCN(c2ccnc3cc(Cl)ccc23)CC1,-8%,-24%,0%,-23%,30%,-13%,nt,nt,nt,
COc1ccc(-c2onc(C)c2C)cc1S(=O)(=O)N(C)Cc1ccccc1,-13%,-17%,nt,-20%,9%,-1%,nt,nt,nt,
Cc1ccc(NC(=O)CN2C(=O)N/C(=C\c3cccn3-c3cccc(-c4nn[nH]n4)c3)C2=O)cc1,nt,nt,nt,nt,nt,nt,27*,76*,67*,Pol kappa inh-2=21*
Nc1cccc2cc(S(=O)(=O)O)ccc12,10µM*,4µM*,?,nt,4µM*,8.9µM*,75*,27*,67*,Pol kappa inh-2=19*
